Data: PubChem BioAssay

Assay: modulators of S6 phosphorylation in cells, primary screen, cell-based, A549, cytoblot, luminescence, serum-stimulated (AID 1158);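 further: serum-stimulated A549 lung adenocarcinoma cells; signal is phosphorylated S6 detected by cytoblot immunostaining with HRP secondary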
Conditions: A549 phospho-S6 cytoblot, 5 h, higher = more signal

In order of rising z-score:
1. CC(=O)n1cc(C(O)C2C=CC3C(=O)N(c4ccccc4)C(=O)C3N2Nc2ccc(C(C)C)cc2)c2ccccc21 (stereo not given)  -1.04
2. CC(=O)N1CC(C(O)C2C=CC3C(=O)NC(=O)C3N2Nc2ccc(Cl)cc2Cl)c2ccccc21 (stereo not given)  -0.746
3. C=C(C)[C@@H]1CC=C(C(O)C2C=CC3C(=O)N(c4ccccc4)C(=O)C3N2Nc2ccc(C#N)cc2)CC1 (stereo not given in full)  -0.66
4. COCCOC(=O)N1C(=O)[C@@]2(c3cc(C#CC4(O)CCCCCC4)ccc31)[C@H](c1ccc(OCCO)cc1)N1[C@H](c3ccccc3)[C@H](c3ccccc3)OC(=O)[C@H]1[C@@H]2C(=O)Nc1nc2ccccc2s1  -0.652
5. O=C1C2C=CC(C(O)c3ccco3)N(Nc3ccccc3)C2C(=O)N1c1ccccc1 (stereo not given)  -0.647
6. C=C(C(=O)CC[C@H](OC(=O)c1ccccc1-c1ccccc1C(=O)O)c1ccccc1OCCO)C(C)C  -0.549
7. COC(=O)[C@@]1(Cc2ccc(OC)cc2)[C@H]2c3cc(C(=O)N4CCCC4)n(Cc4cc(C)n(C)n4)c3C[C@H]2CN1C(=O)c1ccccc1  -0.458
8. COCCOC(=O)N1C(=O)[C@@]2(c3cc(C#CCNC(N)=O)ccc31)[C@H](c1ccc(O)cc1)N1[C@H](c3ccccc3)[C@H](c3ccccc3)OC(=O)[C@H]1[C@@H]2C(=O)N1CCN(c2ncccn2)CC1  -0.43
9. CC(=O)NCCCC[C@@H]1NC(=O)[C@@H]2C[C@H](C(=O)NCCCCCCN)[C@H](c3cccc(OCCO)c3)N2C1=O  -0.42
10. COc1cc2c(cc1OC)CN(C(=O)[C@@H]1[C@H]3C(=O)O[C@H](c4ccccc4)[C@H](c4ccccc4)N3[C@H](c3ccc(O)cc3)[C@@]13C(=O)Nc1ccc(C#CCCO)cc13)CC2  -0.42
11. CCCNC(=O)[C@@]1(Sc2ccc(C)cc2)CC(=O)N(C2CCCCC2)[C@@H]1c1ccc(CO)cc1I  -0.328
12. CC(C)OC(=O)CC(=O)CC(O)c1ccc([N+](=O)[O-])cc1 (stereo not given)  -0.243
13. CC(C)=CCCC(C)=CC(O)C1C=CC2C(=O)N(c3ccccc3)C(=O)C2N1Nc1ccccc1F (stereo not given)  -0.162
14. COCCOC(=O)N1C(=O)[C@@]2(c3cc(C#CCNC(N)=O)ccc31)[C@H](c1ccc(OCCO)cc1)N1[C@H](c3ccccc3)[C@H](c3ccccc3)OC(=O)[C@H]1[C@@H]2C(=O)NC[C@H](O)c1ccccc1  -0.144
15. CC(C)C[C@@H]1NC(=O)CNC(=O)[C@@]23C(=O)N[C@@H](Cc4ccccc4)C2[C@H](C)[C@@]2(C)O[C@H]2C3/C=C/C/C=C\CNC1=O (stereo not given in full)  -0.0425
16. NCCCCCNC(=O)[C@H]1C[C@H]2C(=O)N[C@@H](Cc3ccccc3)C(=O)N2[C@H]1c1ccc(O)cc1  0.0042
17. CN(C)CCCCNC(=O)[C@H]1C[C@H]2C(=O)N[C@@H](CCCC[N+](C)(C)C)C(=O)N2[C@H]1c1ccc(O)cc1  0.0054
18. CCCNC(=O)[C@@]1(C)c2ccccc2C(=O)N(Cc2ccccc2)[C@H]1c1ccc(CO)cc1  0.0612
19. COCCOC(=O)N1C(=O)[C@@]2(c3cc(C#CCC(C(=O)OC)C(=O)OC)ccc31)[C@H](C(=O)NC[C@H](O)c1ccccc1)[C@H]1C(=O)O[C@H](c3ccccc3)[C@H](c3ccccc3)N1[C@@H]2c1ccc(O)cc1  0.0648
20. COCCOC(=O)N1C(=O)[C@@]2(c3cc(C#CC4=CCCCC4)ccc31)[C@H](C(=O)N1CCCCCCC1)[C@H]1C(=O)O[C@H](c3ccccc3)[C@H](c3ccccc3)N1[C@@H]2c1ccc(OCCO)cc1  0.118
21. CN(C)CCCNC(=O)[C@@H]1c2ccccc2C(=O)N(C2CCCCC2)[C@H]1c1ccc(CO)cc1  0.189
22. C=CCC(OC(C)=O)[C@@H]1[C@@H](N(Cc2ccc(-c3cccc(C(F)(F)F)c3)o2)C(=O)c2ccc(C)cc2)c2cc(OCCCO)ccc2N1C(=O)Cc1ccc(OC)cc1 (stereo not given in full)  0.194
23. COc1ccc([Si](C)(C)[C@H]2[C@H](CCO)O[C@@]3(C(=O)N(Cc4ccc(N5C(=O)c6ccccc6Oc6ccccc65)cc4)c4ccccc43)[C@@H]2C)cc1  0.211
24. C=CCC(OC(C)=O)[C@@H]1[C@@H](N(Cc2ccc(-c3cccc(C(F)(F)F)c3)o2)C(=O)Cc2ccc(OC)cc2)c2cc(OCCCO)ccc2N1C(=O)Cc1ccc2ccccc2c1 (stereo not given in full)  0.258
25. CCCCC=C[C@@H](NC(=O)c1ccccc1)c1ccccc1  0.442
26. COCCOC(=O)N1C(=O)[C@@]2(c3cc(C#CCCO)ccc31)[C@H](c1ccccc1OCCO)N1[C@H](c3ccccc3)[C@H](c3ccccc3)OC(=O)[C@H]1[C@@H]2C(=O)N1CCCCCCC1  0.626
27. COc1ccc([Si](C)(C)[C@@H]2[C@@H](CCn3cc([C@H](O)c4ccccc4)nn3)O[C@]3(C(=O)N(c4ccccc4)c4ccccc43)[C@H]2C)cc1  0.751
28. COc1cc(C(O)C2C=CC3C(=O)N(Cc4ccccc4)C(=O)C3N2n2cnnc2)cc(OC)c1OC (stereo not given)  0.866
29. C=CCC(OC(C)=O)[C@@H]1[C@@H](N(Cc2ccc(-c3ccccc3)cc2)C(=O)c2ccc(C)cc2)c2cc(OCCCO)ccc2N1C(=O)Cc1ccc2ccccc2c1 (stereo not given in full)  1.23
30. CC(C)CNC(=O)[C@@H]1c2ccccc2C(=O)N(C2CCCCC2)[C@H]1c1ccc(CO)cc1  1.24
31. COc1ccc(C(=O)Nc2cccc(CN3C(=O)[C@@]4(O[C@@H](CC(=O)N(CCO)Cc5ccccc5)[C@H]([Si](C)(C)c5ccc(OC)cc5)[C@H]4C)c4ccccc43)c2)cc1  1.58
32. COC(=O)C(CC#Cc1ccc2c(c1)[C@]1(C(=O)N2)[C@H](C(=O)Nc2nc3ccccc3s2)[C@H]2C(=O)O[C@H](c3ccccc3)[C@H](c3ccccc3)N2[C@@H]1c1ccc(OCCO)cc1)C(=O)OC  1.76
33. CO[C@H]1O[C@H](CO)[C@@H](OC(=O)c2ccc(Br)cc2)[C@@H]2OC(=O)[C@H](Cc3ccccc3)C/C=C/C[C@@H](Cc3ccccc3)C(=O)O[C@@H]12  1.92
34. O=C(CS)NCCCCCCNC(=O)[C@@H]1C[C@@H]2C(=O)NCC(=O)N2[C@@H]1c1ccc(O)cc1  2.85
35. COC(=O)C(CC#Cc1ccc2c(c1)[C@]1(C(=O)N2)[C@H](c2ccc(O)cc2)N2[C@H](c3ccccc3)[C@H](c3ccccc3)OC(=O)[C@H]2[C@@H]1C(=O)N1CCCCCCC1)C(=O)OC  3.01
